Test results reported in PubChem BioAssay AID624331 (National Center for Advancing Translational Sciences (NCATS), 2012).
Records with an inconclusive call do not appear. Where a call stands in place of a potency, no number is given. The source made the active and inactive calls. The call rests on the fitted dose curve; in most records, active means well fitted activation curve with a large enough effect; inconclusive means small, poorly fitted or top-dose-only effect; inactive means no such curve, though single readings can be large or run the other way.

test: qHTS assay for re-activators of p53 using a Luc reporter: Hit Validation with no p53 Expressed; details: p53-null cells, luciferase reporter counter-screen; series mostly up to 46.1 µM
Summary of the method: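 Counter-screen of primary hits in a cell line not transfected with p53, in Opti-MEM with 10% FBS; compounds at several concentrations (10 mM stock, 1:5; top 46.1 µM in well), 24 h at 37 deg C, 5% CO2. Luminescence read after 10 min with Amplite reagent.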

| SMILES | Potency |
| --- | --- |
| O=C(CSc1ccccc1)Nc1ccc(-c2nc3ccccc3[nH]2)cc1 | inactive |
| Cc1csc2nc(COC(=O)c3cccc(N(C)C)c3)cc(=O)n12 | inactive |
| CCCCn1c(O)c(N=Nc2ccccc2O)c2ccccc21 | inactive |
| Cc1cccc(C)c1NC(=O)CC(NCc1ccco1)C(=O)O (centres undefined) | inactive |
| O=C(NC(=S)Nc1nc2ccccc2s1)c1ccco1 | inactive |
| Cc1ccc2nc(C(F)(F)F)c(C#N)c(N)c2c1 | inactive |
| O=C(NCC(=O)N1CCN(c2ncccn2)CC1)c1ccc(F)cc1 | inactive |
| CC(Sc1nc(N)cc(=O)[nH]1)C(=O)NNC(=O)c1cccc(Cl)c1 (centres undefined) | inactive |
| COc1ccccc1N=Nc1[nH]c2ccc(C)cc2c1O | inactive |
| COc1ccccc1C(=O)CC(=O)c1ccccc1 | inactive |
| Cc1nnc(SCC(=O)N2CCOCC2)c2ccccc12 | inactive |
| C/C(=N\NC(=O)c1cccc(Br)c1)c1ccccn1 | inactive |
| Cc1ccc(S(=O)(=O)NCC(=O)N2CCc3ccccc3C2)cc1 | inactive |
| COCCn1c(SCC(=O)c2c(N)n(C3CC3)c(=O)[nH]c2=O)nnc1-c1cccc(C)c1 | inactive |
| O=C(Nc1cccnc1)Nc1ccc(Br)cc1Cl | inactive |
| CCOC(=O)c1ccc(N2Cc3ccccc3C2=NC(=O)c2cccs2)cc1 | inactive |
| COc1ccccc1-c1cc(C(=O)Nc2cc(C)on2)no1 | inactive |
| OC(COc1ccc2cc(Br)ccc2c1)CN1CCCC1 (centres undefined) | inactive |
| Brc1ccccc1-c1nc(-c2ccccc2)no1 | inactive |
